Measured values from PubChem BioAssay (NCI).
This is part of a sample that, as a whole, favours compounds with a hit. Of some 83,000 tested, about 20% had one in any assay.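 Method: cells in 96-well plates; compound added at one concentration; 48 h incubation; percent growth measured; values under 10 scored active.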 Unmarked numbers belong to inactive results. Activity calls are given as the source filed them.

system: LOX IMVI melanoma; experiment: NCI-60 one-dose screen, 48 h (100 = growth as untreated, 0 = no growth, -100 = all killed); settings: 10 µM unless noted

Compound | growth
N#Cc1cccc(CN2CCC3=C(C2)C(=O)N(Cc2ccc(Cl)cc2)C2=NCCN23)c1 | 47.5%
COc1ccc(Oc2ccc(/C=N/NC(=O)CSc3nc4ccccc4c(=O)n3-c3ccc(Cl)cc3)cc2)cc1 | 14.7%
O=C(NNc1nc2cc(F)c(F)cc2n2c(CN3CC4CNCC4C3)ccc12)c1ncccn1 (stereo unspecified) | 1.73% (active)
COc1cc(/C=C2\C(=O)Nc3cc(Cl)ccc32)ccc1OCc1ccc(F)cc1 | 93.5%
C#CCOc1ccc(/C=N\Nc2nc(-c3ccc(C)cc3)cs2)cc1OC | 93.7%
C=CCOc1cccc(/C=C2\SC(=S)N(C3CC(=O)N(c4ccc(Br)cc4)C3=O)C2=O)c1 (stereo unspecified) | 93.1%
COc1ccc(S(=O)(=O)NCCCNc2nccc(-c3[nH]c(-c4ccccc4)nc3-c3ccc(Cl)c(O)c3)n2)cc1 | 56.9%
CCn1c2ccccc2c2cc(-n3nncc3-c3ccccc3)ccc21 | -29.5% (active)
N#Cc1cccc(CN2CCC3=C(C2)C(=O)N(Cc2ccc(Cl)cc2)C2=NCCCN23)c1 | 43.8%
COc1ccc(COc2ccc(/C=C3\C(=O)Nc4ccccc43)cc2OC)cc1 | 96.6%
O=C(NNc1nc2cc(F)ccc2n2c(CN3CC4CNCC4C3)ccc12)c1cnccn1 (stereo unspecified) | 7.74% (active)
COc1ccc2[nH]cc(-c3csc4nc(-c5ccccc5)cn34)c2c1 | -2.73% (active)
COC(=O)C[Se]C(=O)Cc1c(C)n(C(=O)c2ccc(Cl)cc2)c2ccc(OC)cc12 | -54.9% (active)
CCOc1ccc(NC2=C(Cl)C(=O)c3nc(C)ccc3C2=O)cc1 | -76.4% (active)
COc1cccc(/C=C(/C)c2ccc3cccc(OC)c3[o+]2)c1O | 127%
NC(N)=Nc1ccc(Oc2cccc(NC(N)=Nc3ccc(Cl)c(C(F)(F)F)c3)c2)cc1 | -26.5% (active)
COc1ccc(CCOc2cc3c(cc2OC)CCN(C(=O)NCc2cocn2)C3c2ccc(C)cc2C)cc1 (stereo unspecified) | 1.85% (active)
O=C1C(c2ccccc2)=C(N2CCc3ccccc32)OC1(Cl)Cl | 56.7%
O=C(NNc1nc2cc(F)ccc2n2c(CN3CCCC3)ccc12)c1cnccn1 | 3.56% (active)

Compound | growth
O=C(NNc1nc2cc(F)cc(F)c2n2cccc12)c1cnccn1 | 5.06% (active)
O=C(O)c1ccc(-n2cc(CNc3cc(F)c(F)c(F)c3)c(-c3ccc(F)cc3)n2)cc1 | 105%
COc1ccc(NC2=C(Cl)C(=O)c3nc(C)ccc3C2=O)cc1OC | -3.09% (active)
O=C(NNc1nc2cc(F)c(F)cc2n2c(CN3CC4CNCC4C3)ccc12)c1cnccn1 (stereo unspecified) | 2.25% (active)
C[C@H](CCC(=O)NCc1ccc(C(=O)Nc2ccccc2N)cc1)[C@H]1CC[C@H]2[C@@H]3[C@@H](O)C[C@@H]4C[C@H](O)CC[C@]4(C)[C@H]3CC[C@]12C | 59.6%
CC(=O)c1cc(C(=O)c2ccc(Br)cc2)n2cc(C)cc(C)c12 | 86.3%
NC(=O)c1cccc(-n2ccc3cc(NC(=O)Nc4ccc(N5CCOCC5)c(C(F)(F)F)c4)ccc32)n1 | -10.9% (active)
COc1ccc2c(c1)c(CC(=O)[Se]CC(=O)O)c(C)n2C(=O)c1ccc(Cl)cc1 | 72.1%
CN(C)CCNC(=O)c1ccc(-c2nc3ccc4[nH]ncc4c3c3c2COCC3)cc1 | -72.4% (active)
COc1ccc2c(c1)c(CC(=O)[Se]CCC#N)c(C)n2C(=O)c1ccc(Cl)cc1 | -50.4% (active)
CN1CCN(Cc2ccc(NC(=O)c3cncc(C#Cc4cnc5ccc(OCC(C)(C)O)nn45)c3)cc2C(F)(F)F)CC1 | -91% (active)
CNC(=O)c1cc(N2CCc3cc(NC(=O)Nc4ccc(Cl)c(C(F)(F)F)c4)ccc32)ccn1 | 64.7%
O=C(CSc1nc2ccccc2c(=O)n1-c1ccc(Cl)cc1)N/N=C/c1ccc(N2CCCCC2)cc1 | 43.5%
CCOc1ccc(C(=O)Nc2ncc(Cc3ccc(F)cc3)s2)cc1 | 23.7%
Cc1c(Cl)cccc1S(=O)(=O)Nc1ccc2c(c1)C(=O)N(C1CCC(=O)NC1=O)C2=O (stereo unspecified) | 122%
CC/C(=C/c1cc(OC)ccc1O)c1ccc2cc(OC)ccc2[o+]1 | 60%
COc1c(N2CC3CCCNC3C2)c(F)cc2c(=O)c(C(=O)N/N=C/c3ccc4c(c3)OCO4)cn(C3CC3)c12 (stereo unspecified) | -64.3% (active)
CN1CCN(Cc2ccc(NC(=O)c3cncc(C#Cc4cnc5ccc(OCC6(C)COC6)nn45)c3)cc2C(F)(F)F)CC1 | -93.5% (active)
O=C(NNc1nc2cc(F)c(F)cc2n2cccc12)c1cnccn1 | 11.4%

system: SK-MEL-28 melanoma; experiment: as above; settings: 10 µM unless noted

Compound | growth
N#Cc1cccc(CN2CCC3=C(C2)C(=O)N(Cc2ccc(Cl)cc2)C2=NCCN23)c1 | 48.3%
COc1ccc(Oc2ccc(/C=N/NC(=O)CSc3nc4ccccc4c(=O)n3-c3ccc(Cl)cc3)cc2)cc1 | 89.3%
O=C(NNc1nc2cc(F)c(F)cc2n2c(CN3CC4CNCC4C3)ccc12)c1ncccn1 (stereo unspecified) | 29.3%
COc1cc(/C=C2\C(=O)Nc3cc(Cl)ccc32)ccc1OCc1ccc(F)cc1 | 105%
C#CCOc1ccc(/C=N\Nc2nc(-c3ccc(C)cc3)cs2)cc1OC | 89.9%
C=CCOc1cccc(/C=C2\SC(=S)N(C3CC(=O)N(c4ccc(Br)cc4)C3=O)C2=O)c1 (stereo unspecified) | 96.6%
COc1ccc(S(=O)(=O)NCCCNc2nccc(-c3[nH]c(-c4ccccc4)nc3-c3ccc(Cl)c(O)c3)n2)cc1 | 23.5%
CCn1c2ccccc2c2cc(-n3nncc3-c3ccccc3)ccc21 | 66.4%
N#Cc1cccc(CN2CCC3=C(C2)C(=O)N(Cc2ccc(Cl)cc2)C2=NCCCN23)c1 | 44.8%
COc1ccc(COc2ccc(/C=C3\C(=O)Nc4ccccc43)cc2OC)cc1 | 107%
O=C(NNc1nc2cc(F)ccc2n2c(CN3CC4CNCC4C3)ccc12)c1cnccn1 (stereo unspecified) | 31.5%
COc1ccc2[nH]cc(-c3csc4nc(-c5ccccc5)cn34)c2c1 | 73.8%
COC(=O)C[Se]C(=O)Cc1c(C)n(C(=O)c2ccc(Cl)cc2)c2ccc(OC)cc12 | 62.8%
CCOc1ccc(NC2=C(Cl)C(=O)c3nc(C)ccc3C2=O)cc1 | 8.93% (active)
COc1cccc(/C=C(/C)c2ccc3cccc(OC)c3[o+]2)c1O | 98.9%
NC(N)=Nc1ccc(Oc2cccc(NC(N)=Nc3ccc(Cl)c(C(F)(F)F)c3)c2)cc1 | 70%
COc1ccc(CCOc2cc3c(cc2OC)CCN(C(=O)NCc2cocn2)C3c2ccc(C)cc2C)cc1 (stereo unspecified) | 38.7%
O=C1C(c2ccccc2)=C(N2CCc3ccccc32)OC1(Cl)Cl | 31.8%
O=C(NNc1nc2cc(F)ccc2n2c(CN3CCCC3)ccc12)c1cnccn1 | 30.8%

Compound | growth
O=C(NNc1nc2cc(F)cc(F)c2n2cccc12)c1cnccn1 | 25.8%
O=C(O)c1ccc(-n2cc(CNc3cc(F)c(F)c(F)c3)c(-c3ccc(F)cc3)n2)cc1 | 85.9%
COc1ccc(NC2=C(Cl)C(=O)c3nc(C)ccc3C2=O)cc1OC | 102%
O=C(NNc1nc2cc(F)c(F)cc2n2c(CN3CC4CNCC4C3)ccc12)c1cnccn1 (stereo unspecified) | 27.4%
C[C@H](CCC(=O)NCc1ccc(C(=O)Nc2ccccc2N)cc1)[C@H]1CC[C@H]2[C@@H]3[C@@H](O)C[C@@H]4C[C@H](O)CC[C@]4(C)[C@H]3CC[C@]12C | 63.6%
CC(=O)c1cc(C(=O)c2ccc(Br)cc2)n2cc(C)cc(C)c12 | 92.4%
NC(=O)c1cccc(-n2ccc3cc(NC(=O)Nc4ccc(N5CCOCC5)c(C(F)(F)F)c4)ccc32)n1 | -0.669% (active)
COc1ccc2c(c1)c(CC(=O)[Se]CC(=O)O)c(C)n2C(=O)c1ccc(Cl)cc1 | 90.3%
CN(C)CCNC(=O)c1ccc(-c2nc3ccc4[nH]ncc4c3c3c2COCC3)cc1 | -6.13% (active)
COc1ccc2c(c1)c(CC(=O)[Se]CCC#N)c(C)n2C(=O)c1ccc(Cl)cc1 | -1.32% (active)
CN1CCN(Cc2ccc(NC(=O)c3cncc(C#Cc4cnc5ccc(OCC(C)(C)O)nn45)c3)cc2C(F)(F)F)CC1 | -38.9% (active)
CNC(=O)c1cc(N2CCc3cc(NC(=O)Nc4ccc(Cl)c(C(F)(F)F)c4)ccc32)ccn1 | 66.9%
O=C(CSc1nc2ccccc2c(=O)n1-c1ccc(Cl)cc1)N/N=C/c1ccc(N2CCCCC2)cc1 | 84.8%
CCOc1ccc(C(=O)Nc2ncc(Cc3ccc(F)cc3)s2)cc1 | 61.9%
Cc1c(Cl)cccc1S(=O)(=O)Nc1ccc2c(c1)C(=O)N(C1CCC(=O)NC1=O)C2=O (stereo unspecified) | 97.8%
CC/C(=C/c1cc(OC)ccc1O)c1ccc2cc(OC)ccc2[o+]1 | 61.8%
COc1c(N2CC3CCCNC3C2)c(F)cc2c(=O)c(C(=O)N/N=C/c3ccc4c(c3)OCO4)cn(C3CC3)c12 (stereo unspecified) | 96.5%
CN1CCN(Cc2ccc(NC(=O)c3cncc(C#Cc4cnc5ccc(OCC6(C)COC6)nn45)c3)cc2C(F)(F)F)CC1 | -89.2% (active)
O=C(NNc1nc2cc(F)c(F)cc2n2cccc12)c1cnccn1 | 36%
